Screens from PubChem BioAssay.
Hits are enriched below; roughly 2.6% of the tested compounds scored in any of these assays.
HBB splicing: modulators of hemoglobin beta chain splicing; HBB splicing reporter cell assay, activation; EGFP reporter with mutant IVS2-654 intron; response scale: normalised to 500 nM splice-correcting PNA; Potency, µM (series often up to 46.1 µM), inactives show top-dose activation, usual class: activators; hit rate 0.06% among 65,000; further: potency means the concentration at half of the fitted maximal effect; 0% is about no effect
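HeLa cells stably expressing EGFP interrupted by mutant beta-globin intron 2 (IVS2-654), 500/well in 2% FCS. Treated with compound for 2 days at 37C. Splicing correction scored as total well GFP intensity (488 nm excitation, 500-520 nm emission); 500 nM antisense PNA served as control.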
GFP derepression: epigenetic GFP locus derepression in mouse cells | mouse C127i GFP locus derepression, cytometry, 30 h | Potency, µM (highest dose often 46.1 µM), for inactives: at the top dose GFP derepression (activation) | hit rate 0.09% among 68,000 | AID 597; further: % of control where 0% means no effect
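Locus derepression in mouse mammary C127i cells whose integrated CMV-GFP reporter is normally silent; GFP expression after 30 h compound treatment was quantified by counting fluorescent cells.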
FLuc inh: inhibitors of firefly luciferase; P08659; purified firefly luciferase, luminescence, 8 min; Potency, µM (highest dose often 57.1 µM), without a hit: top-dose activity change, negative = inhibition, actives largely listed as inhibitors; hit rate 2.2% among 72,000; further: potency means the concentration at half of the fitted maximal effect; on the % scale 0 is the no-effect control and ±100 the full control effect; nearly all actives have a fitted effect of over 40% in size
Target sequence (P08659 whole entry, looked up): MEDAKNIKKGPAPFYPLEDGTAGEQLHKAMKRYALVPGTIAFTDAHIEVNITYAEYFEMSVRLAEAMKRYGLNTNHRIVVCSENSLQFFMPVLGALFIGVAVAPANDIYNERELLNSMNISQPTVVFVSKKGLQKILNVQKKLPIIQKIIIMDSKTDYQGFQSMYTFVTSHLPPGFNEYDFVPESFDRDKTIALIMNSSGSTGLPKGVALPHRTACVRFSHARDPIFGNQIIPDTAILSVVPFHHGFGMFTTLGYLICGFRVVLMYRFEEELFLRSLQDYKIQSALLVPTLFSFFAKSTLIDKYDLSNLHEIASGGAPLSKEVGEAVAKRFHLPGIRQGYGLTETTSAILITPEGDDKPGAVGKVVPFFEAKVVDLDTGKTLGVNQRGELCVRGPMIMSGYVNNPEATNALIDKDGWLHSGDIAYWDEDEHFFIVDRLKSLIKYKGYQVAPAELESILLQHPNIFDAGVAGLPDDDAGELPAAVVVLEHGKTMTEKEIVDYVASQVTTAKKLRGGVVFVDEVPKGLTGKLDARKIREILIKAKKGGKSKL
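Compounds were tested as concentration series (qHTS) against purified P. pyralis luciferase with luciferin and 10 uM ATP in 50 mM imidazole pH 7.2, 50 mM KCl, 7 mM MgCl2, 0.01% Tween 20, 0.05% BSA. Luminescence was read after 8 min at ambient temperature.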
PK Bst: modulators of Bacillus stearothermophilus pyruvate kinase. purified pyruvate kinase, luminescence ATP production; ribose 5-phosphate activator present at AC10. Potency, µM. hit rate 1.2% among 51,000; in the data active means potency below about 11 µM; inconclusive means mostly about 12 µM to 25 µM;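 the screen sought inhibitors and activators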;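 further: potency means the concentration at half of the fitted maximal effect; scaled between full activation by ribose 5 phosphate and full inhibition by luteolin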
Numbers without * were called inactive; i = inactive; ? = inconclusive; nt = not tested or not shown; ! = repeats disagree; [ ] = remark or other dose. Unless noted, the call rests on the fitted dose curve; in most records, active means well fitted curve in the direction sought with a large enough effect; inconclusive means small, poorly fitted or top-dose-only effect, or another doubt; inactive means no such curve, though single readings can be large; an effect the other way counts as inactive or inconclusive.

SMILES	HBB splicing	GFP derepression	FLuc inh	PK Bst
CC(C)NC(=O)NC(=O)COc1ncnc2sccc12	0%	1%	1%	>57
CN(C)c1oc(-c2ccc(OCc3ccccc3)cc2)nc1C#N	10%[0.369 µM]	6%	2%	2.8*
Cn1c(/C(C#N)=C(\O)COc2ccc3ccccc3c2)nc2ccccc21	0%[57.5 µM]	3%	8%	>57
CCn1c(SCC(=O)Nc2ccccc2N2CCOCC2)nnc1-c1ccccc1	-2%	-2%	3%	>57
C[C@@]12CCC(=O)C=C1CC[C@H]1[C@@H]2[C@@H](O)C[C@]2(C)[C@@H]1CC[C@@]2(O)C(=O)CO	0%[9.22 µM]	0%[9.22 µM]	3%[11.4 µM]	nt
O=C(Nc1nnc(CCN2CCOCC2)s1)C1CCCCC1	-2%	6%	13µM*	10*
CC(C)C[C@@H](CC(=O)N[C@@H](CCCN)CC(=O)N[C@@H]1CCNC[C@H]1C(=O)N[C@H](CC(=O)N[C@@H](CCC(=O)O)CC(=O)O)CC(C)C)NC(=O)[C@@H]1CCCC[C@H]1N	-1%	nt	nt	nt
Oc1ccccc1-c1cc(-c2ccccc2Cl)[nH]n1	0%	-3%	13µM*	?
CCc1ccc(NC(=O)c2cc(C(C)C)on2)cc1	-2%	0%	13µM*	i
N#Cc1nc(-c2ccc(OCc3ccc(Cl)cc3)cc2)oc1N1CCC(C(N)=O)CC1	7%[0.369 µM]	4%	0%	0.078*
COc1ccc(-c2cn3c(C)c(C(=O)Nc4cccc(NC(C)=O)c4)sc3n2)cc1	0%	7%	13µM*	>11
O=C(CN1CCN(S(=O)(=O)c2cc(Cl)ccc2Cl)CC1)Nc1ccc2c(c1)OCCO2	-1%	4%	-4%	4.7*
CS(=O)(=O)N1CCCC(C(=O)NCc2ccccc2Cl)C1 (stereo unspecified)	-1%	-3%	0%	>57
Oc1c(C(Nc2nc3ccccc3s2)c2ccco2)ccc2cccnc12 (stereo unspecified)	5%	-2%	-3%	nt
Cc1nnc(NC(=O)C2CCCO2)s1 (stereo unspecified)	nt	1%	0%	>57
COC(=O)c1ccccc1NC(=O)Nc1nnc(N2CCCCC2C)s1 (stereo unspecified)	-1%	nt	-1%	nt
COc1cc(C(=O)Nc2ccc(NC(=O)C3CC3)nc2)cc(OC)c1OC	nt	0%	-3%	>57
Cc1ccc(C(=O)Nc2ccccc2C(=O)NC(CC(=O)O)C(=O)O)cc1 (stereo unspecified)	-1%	1%	32µM*	nt
CN(C)c1ccc(N/C=C/C(=O)c2ccccc2)cc1	2%	0%	0.32µM*	0.42*
CCOc1ncccc1C(=O)OCC(=O)c1cc(C)n(Cc2ccco2)c1C	0%[57.5 µM]	0%	13µM*	?
Cc1cnc(C(=O)Nc2ccc(F)c(F)c2)cn1	-1%	-2%	-2%	>57
O=C(Cc1cc(=O)[nH]c(=O)[nH]1)NCC1CCCO1 (stereo unspecified)	0%	nt	3%	nt
CCc1ccc2oc(-c3cc(N)ccc3Cl)nc2c1	nt	5%	2.5µM*	2.9*
COc1ccc2c(c1)[n+]([O-])c(/C(C)=N/NC(N)=S)c(C)[n+]2[O-]	0%[9.22 µM]	0%[9.22 µM]	-3%[11.4 µM]	nt
Oc1ccccc1-c1nnc(COc2ccccc2)o1	-1%	21%	-19%	nt
SMILES	HBB splicing	GFP derepression	FLuc inh	PK Bst
COc1cccc(NC2=NC3(CCCCC3)N=C(N)N2)c1	-1%	6%	3%	?
COc1ccc(C2C3=C(N=C4SCC(=O)N42)c2ccccc2CC3)cc1 (stereo unspecified)	2%	1%	25µM*	nt
COCC(=O)N1CCC2(CCCN(c3ccncc3)C2)CC1	1%	7%[9.22 µM]	1%[11.4 µM]	nt
CCc1nnc(NC(=O)c2ccc(OC)cc2OC)s1	0%	10%	7.9µM*	nt
COc1cccc([C@@H]2Oc3ccc(OC)cc3/C(=N/OC[C@@H](C)[C@H](OCc3ccccc3)C(C)C)[C@@H]2O)c1	1%[9.22 µM]	nt	0%[11.4 µM]	nt
Cn1c(-c2ccc3ccccc3n2)nc2cnccc21	4%[0.369 µM]	2%	13µM*	?
Cc1cc(C)c(C)c(S(=O)(=O)NCc2ccco2)c1C	1%	-6%	0%	11*
CCOC(=O)c1sc(SCC(=O)Nc2ccc(N(C)C)cc2)nc1N	nt	0%	13µM*	i
COC(=O)C/C=C\[C@@H](C)[C@@H](/C=N\OC[C@@H](O)[C@H]1O[C@H]2OC(C)(C)O[C@H]2[C@@H]1O)OC	4%[9.22 µM]	nt	-2%[11.4 µM]	nt
O=C(OCC(=O)c1c[nH]c2ccccc12)c1ccco1	1%[1.84 µM]	-4%	16µM*	?
O=C(O)c1ccc(N[C@H](c2ccccc2)c2ccc3cccnc3c2O)cc1	0%[9.22 µM]	0%[9.22 µM]	2%[11.4 µM]	nt
COCCn1c(=O)c(CCc2ccccc2)nc2cnc(Oc3cccc(Cl)c3)nc21	-1%	0%[9.22 µM]	0%[11.4 µM]	nt
CC1CCC2C(=O)N3C(CCC(C)[C@@H]3c3ccc(Br)cc3)C(=O)N2C1c1ccc(Br)cc1 (stereo partly specified)	1%[9.22 µM]	nt	nt	nt
O=C(NCc1cccnc1)c1c[nH]c2cc3c(cc2c1=O)OCCO3	0%[57.5 µM]	1%	13µM*	i
c1ccc2c[n+](Cc3ccnc4ccccc34)ccc2c1	3%[9.22 µM]	-6%[9.22 µM]	2%[11.4 µM]	nt
C=C(CO)[C@H]1Cc2c(ccc3c(=O)c4c(oc23)COc2cc(OC)c(OC)cc2-4)O1	nt	2%[9.22 µM]	-5%[11.4 µM]	nt
CCc1ccc(-c2cn3nc(C)c(C)nc3n2)cc1	nt	4%[20.6 µM]	1µM*	1.5*
COC(=O)c1ccc(-c2cc(C(=O)O)c3cc4c(cc3n2)OCCO4)cc1	1%[57.5 µM]	4%	3.2µM*	?
CCN1CCN(C(=O)c2cc3c(=O)n4ccccc4nc3n2Cc2ccccc2)CC1	-2%	-2%	7.9µM*	?
CCC(=O)Nc1cccc(NC(=O)c2cc3ccccc3o2)c1	0%	-4%	4µM*	nt
CC(=NCc1ccco1)c1c(C)[nH]n(-c2nc3ccccc3s2)c1=O	-1%	1%	2µM*	nt
Nn1c(-c2cccs2)nc2sc3c(c2c1=O)CCCC3	-1%	2%	16µM*	?
C=CCn1cnc2c(c1=O)c1nc3ccccc3nc1n2/N=C/c1cccc(OC)c1	3%[57.5 µM]	2%	1%	nt
Cc1ccc(C)c(-c2nc3cc(N)ccc3o2)c1	3%[57.5 µM]	-2%	-8%	nt
N#Cc1nc(-c2ccc(OCc3ccc(Cl)cc3)cc2)oc1NCc1cccnc1	4%[0.369 µM]	4%	-2%	2.7*
SMILES	HBB splicing	GFP derepression	FLuc inh	PK Bst
O=C(NC1CCCCCCC1)C1=COCCO1	0%[57.5 µM]	2%	-9%	>57
O=C(Oc1cccc(-n2cnnn2)c1)c1sc2ccccc2c1Cl	nt	0%	1%	>57
Cc1ccc(-c2nnc(Nc3ccccc3)o2)cc1	-2%	-1%	0.63µM*	0.46*
CN=C1N[C@H](c2ccccc2)N(c2ccccc2)S1	nt	0%	2%	nt
COc1ncc2nc(-c3cccs3)c(=O)n(CCc3ccccc3)c2n1	0%	0%[9.22 µM]	0%[11.4 µM]	nt
Cc1n[nH]c(C)c1N1C(=O)c2cccc3c(N4CCCCCC4)ccc(c23)C1=O	16µM*	2%	-1%	nt
CCC[C@@H]1C[C@@]1(CCC)C(NC(=O)c1ccco1)c1ccc(Cl)cc1 (stereo partly specified)	2%	nt	nt	nt
CCOC(=O)c1ccc(NC(=O)N2CCN(CCc3ccccc3)CC2)cc1	0%	6%	25µM*	nt
CCCCCCNC(=O)Nc1ccc(S(=O)(=O)Nc2ccc(CCNC[C@H](O)COc3ccc(O)cc3)cc2)cc1	-1%	nt	nt	nt
CCCC(=O)Nc1nc(-c2ccc3c(c2)OCCO3)cs1	-1%	nt	1%	nt
